The record followed here is PubChem BioAssay (NCI).

Compounds without any hit were thinned out: in the full panel of roughly 83,000, 20% have a hit.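 The test compound was applied at a single concentration to cells in 96-well plates for 48 hours, and percent growth was recorded.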 Values without a mark were called inactive. Activity calls are given as the source filed them. Rule for the calls: active = growth percent below 10; inactive = the rest.

Among the test systems are NCI-H226 lung; NCI-H322M lung; HOP-62 NSCLC; NCI-H460 lung; HOP-92 NSCLC; NCI-H522 lung; A549/ATCC NSCLC; 786-0 renal; DU-145 prostate; K-562 leukemia; MALME-3M melanoma; MDA-MB-231 breast; RXF 393 renal; SF-268 CNS; SF-295 CNS; SF-539 CNS; UACC-257 melanoma; M14 melanoma; COLO 205 colon.
Common to all, as to assay: NCI-60 one-dose screen, 48 h (100 = growth as untreated, 0 = no growth, -100 = all killed)
Common to all, as to details: 10 µM unless noted

With `COc1ccc(C(O)c2cc3c(N)c(C(=O)Nc4cccc(Cl)c4)sc3nc2C)cc1` (stereo unspecified), the growth is 29.5% with NCI-H226 lung; 46.6% in the test on NCI-H322M lung; 26.6% with HOP-62 NSCLC; 1.28% (active) in the test on NCI-H460 lung; 74% in the test on HOP-92 NSCLC; 14.6% in the test with NCI-H522 lung. Also, the growth is 21.2% in the test on A549/ATCC NSCLC; 31.5% in the test with 786-0 renal; 8.86% (active) with DU-145 prostate; 10.7% in the test with K-562 leukemia; 41% in the test on MALME-3M melanoma; 20.2% in the test on MDA-MB-231 breast. Besides, the growth in the test on RXF 393 renal was -10.9% (active); in the test with SF-268 CNS, 28.9%; in the test with SF-295 CNS, 9.76% (active); in the test with SF-539 CNS it was 2.14% (active); in the test with UACC-257 melanoma, 47.1%; in the test with M14 melanoma, 21.3%.
Take `CCCCCCC(=O)Nc1ncc(Cc2ccc(C)cc2)s1`: the growth was 64.1% with NCI-H226 lung; 58.4% in the test on NCI-H322M lung; 40.3% in the test with HOP-62 NSCLC; 23.4% in the test with NCI-H460 lung; 60.4% with HOP-92 NSCLC; 22.2% in the test with NCI-H522 lung. Also, the growth is 47.5% with A549/ATCC NSCLC; 46% in the test on 786-0 renal; 42.2% with DU-145 prostate; 24.2% in the test on K-562 leukemia; 58.6% with MALME-3M melanoma; 59.9% with MDA-MB-231 breast. Besides, the growth with RXF 393 renal was -7.29% (active); in the test with SF-268 CNS, 58.1%; in the test on SF-295 CNS, 34.6%; in the test on SF-539 CNS, 20.6%; with UACC-257 melanoma, 55.2%; with M14 melanoma, 31.6%.
Consider `CCOC(=O)Nc1nc2ccc(SCC(C)C)cc2s1`, for which the growth was 46.6% with NCI-H226 lung; 36.7% in the test with NCI-H322M lung; 19.3% in the test on NCI-H460 lung; 33.6% in the test on HOP-92 NSCLC; 4.9% (active) with NCI-H522 lung; 28.5% in the test on A549/ATCC NSCLC. Further, the growth in the test on 786-0 renal is 27.8%; in the test with COLO 205 colon, -14.9% (active); in the test with DU-145 prostate, 42.2%; with K-562 leukemia, 18%; with MALME-3M melanoma, 32.4%; in the test with MDA-MB-231 breast, 40.6%. Besides, the growth with RXF 393 renal was -3.43% (active); in the test with SF-268 CNS, 45.2%; in the test with SF-295 CNS, 26.1%; in the test with SF-539 CNS, 12.3%; in the test with UACC-257 melanoma, 55%; with M14 melanoma it was 25.8%.
With `COc1ccc(NC(=O)c2cccc(C3CCc4c(cc(OC)c(OC)c4OC)O3)c2)cc1` (stereo unspecified), the growth in the test with NCI-H226 lung was 47.5%; in the test with NCI-H322M lung it was 53.9%; in the test with HOP-62 NSCLC, 30.7%; in the test with NCI-H460 lung, 18.2%; in the test on HOP-92 NSCLC, -2.49% (active); in the test with NCI-H522 lung, 21.8%. Also, the growth with A549/ATCC NSCLC was 32.1%; with 786-0 renal it was 26.1%; with COLO 205 colon, 41.3%; in the test on DU-145 prostate, 63.2%; in the test on K-562 leukemia, 6.79% (active); in the test on MALME-3M melanoma, 41.7%. Also, the growth with MDA-MB-231 breast was 31%; with RXF 393 renal it was 53%; in the test on SF-268 CNS, 50.2%; in the test with SF-295 CNS, 23.9%; in the test on SF-539 CNS, 18.9%; in the test with UACC-257 melanoma, 46.5%. Besides, in the test on M14 melanoma, the growth is 28.2%.
For the molecule `Nc1c(C(=O)O)cc(Cl)cc1[N+](=O)[O-]`, the growth is 96.4% in the test on NCI-H226 lung; 103% in the test on NCI-H322M lung; 89.7% in the test with HOP-62 NSCLC; 108% in the test on NCI-H460 lung; 58.7% in the test on HOP-92 NSCLC; 98.4% with NCI-H522 lung. Moreover, the growth is 97.6% in the test on A549/ATCC NSCLC; 96.1% with 786-0 renal; 115% in the test on COLO 205 colon; 108% with DU-145 prostate; 95.2% with K-562 leukemia; 105% with MALME-3M melanoma. Moreover, the growth in the test on MDA-MB-231 breast was 91.3%; in the test on RXF 393 renal, 88.9%; in the test with SF-268 CNS it was 98%; with SF-295 CNS, 109%; with SF-539 CNS it was 99.7%; with UACC-257 melanoma, 96.8%. The growth in the test with M14 melanoma was 96.8%.
Take `O=C(CCCCCCN1CC(=O)N2[C@@H](c3ccc(Cl)cc3)c3[nH]c4ccccc4c3C[C@H]2C1=O)NO`: the growth in the test with NCI-H226 lung was 90.2%; in the test with NCI-H322M lung, 70.3%; in the test on HOP-62 NSCLC, 66.4%; in the test on NCI-H460 lung it was 67.6%; in the test with HOP-92 NSCLC it was 15.3%; in the test with NCI-H522 lung it was 38.2%. Further, the growth is 93.6% in the test with A549/ATCC NSCLC; 83.9% with 786-0 renal; 75.3% in the test with COLO 205 colon; 73.4% with DU-145 prostate; 29.7% with K-562 leukemia; 37.2% in the test on MALME-3M melanoma. Further, the growth in the test with MDA-MB-231 breast was 50.9%; in the test with RXF 393 renal, 72.7%; in the test on SF-268 CNS, 91.2%; in the test with SF-295 CNS it was 80.6%; in the test on SF-539 CNS, 63.5%; in the test with UACC-257 melanoma, 79.7%. In addition, the growth with M14 melanoma is 59%.
With `COc1ccc(C2=C/C(=C\c3ccc(Cl)cc3)C(=O)N2/N=C/c2ccc(Cl)cc2)cc1`, the growth in the test with NCI-H226 lung was 93.1%; in the test on NCI-H322M lung, 89.7%; in the test with HOP-62 NSCLC it was 97.8%; in the test with NCI-H460 lung it was 106%; with HOP-92 NSCLC, 72.8%; in the test with NCI-H522 lung, 73.9%. Moreover, the growth in the test on A549/ATCC NSCLC is 80.7%; in the test with 786-0 renal, 103%; in the test with COLO 205 colon it was 96.9%; in the test with DU-145 prostate, 105%; in the test on K-562 leukemia, 89.2%; in the test with MALME-3M melanoma it was 96.4%. For the same molecule, the growth was 88.8% in the test on MDA-MB-231 breast; 99.3% in the test on RXF 393 renal; 92.6% in the test with SF-268 CNS; 100% with SF-295 CNS; 101% in the test with SF-539 CNS; 88.7% in the test with UACC-257 melanoma. Also, the growth with M14 melanoma was 100%.
For `COc1ccc(-c2cc(C(=O)N3N=C(c4ccc(N)cc4)CC3c3ccccc3)c3ccccc3n2)cc1` (stereo unspecified), the growth was 77.3% in the test with NCI-H226 lung; 47.1% in the test with NCI-H322M lung; 30.6% in the test on HOP-62 NSCLC; 18.2% in the test on NCI-H460 lung; 34.5% in the test with HOP-92 NSCLC; 23.7% in the test with NCI-H522 lung. Also, the growth in the test with A549/ATCC NSCLC was 39.4%; in the test with 786-0 renal, 37.3%; with COLO 205 colon, 10.8%; in the test with DU-145 prostate, 21.8%; in the test on K-562 leukemia, 19.8%; in the test with MALME-3M melanoma, 54.6%. Moreover, the growth is 62.9% in the test with MDA-MB-231 breast; 51.1% in the test with RXF 393 renal; 51.5% with SF-268 CNS; 6.86% (active) with SF-295 CNS; 13.4% in the test with SF-539 CNS; 47.2% with UACC-257 melanoma. Moreover, the growth with M14 melanoma is 17.2%.
On to `C/C(C=O)=C\c1ccc2c(c1)OCO2`, for which the growth with NCI-H226 lung is 85.2%; in the test with NCI-H322M lung, 135%; in the test on HOP-62 NSCLC it was 108%; with NCI-H460 lung, 118%; in the test with HOP-92 NSCLC, 104%; in the test with NCI-H522 lung, 99.9%. The growth with A549/ATCC NSCLC was 105%; in the test on 786-0 renal, 107%; with COLO 205 colon it was 118%; in the test with DU-145 prostate, 108%; with K-562 leukemia it was 113%; with MALME-3M melanoma, 127%. Besides, the growth in the test on MDA-MB-231 breast is 121%; in the test with RXF 393 renal, 98.3%; in the test with SF-268 CNS, 110%; with SF-295 CNS, 104%; in the test with SF-539 CNS, 106%; with UACC-257 melanoma, 109%. Moreover, the growth in the test with M14 melanoma was 121%.
With `COc1cc2c(c(OC)c1OC)C(=O)N[C@@H]1[C@@H](O)[C@@H](O)[C@H](O)C[C@@H]21`, the growth with NCI-H226 lung is 102%; in the test on NCI-H322M lung it was 104%; in the test with HOP-62 NSCLC, 102%; with NCI-H460 lung, 110%; with HOP-92 NSCLC, 91.4%; with NCI-H522 lung, 97.7%. The growth in the test on A549/ATCC NSCLC is 98.4%; with 786-0 renal, 94.9%; in the test on COLO 205 colon, 108%; in the test with DU-145 prostate it was 110%; in the test on K-562 leukemia it was 96.6%; in the test with MALME-3M melanoma it was 108%. The growth is 106% with MDA-MB-231 breast; 102% with RXF 393 renal; 103% in the test on SF-268 CNS; 98.3% with SF-295 CNS; 100% in the test with SF-539 CNS; 100% in the test with UACC-257 melanoma. The growth in the test on M14 melanoma was 98.5%.
As for `Cc1cccc(N2CCN(C(=S)c3ccc4c(c3)OCO4)CC2)c1`, the growth with NCI-H226 lung was 57.2%; in the test with NCI-H322M lung, 33.2%; with HOP-62 NSCLC, 28.9%; with NCI-H460 lung it was 8.2% (active); in the test with HOP-92 NSCLC, 74.4%; in the test on NCI-H522 lung, -25.2% (active). For the same molecule, the growth in the test on A549/ATCC NSCLC is 31.7%; in the test on 786-0 renal, 30.2%; in the test with COLO 205 colon it was -36% (active); with DU-145 prostate, 11%; in the test on K-562 leukemia, 14%; with MALME-3M melanoma, 21.8%. Moreover, the growth is 45.3% with MDA-MB-231 breast; -15.1% (active) in the test with RXF 393 renal; 47.2% in the test with SF-268 CNS; 2.38% (active) in the test with SF-295 CNS; -26.9% (active) with SF-539 CNS; 32.5% in the test on UACC-257 melanoma. The growth in the test on M14 melanoma was -4.87% (active).
